We go through five compounds from PubChem BioAssay.

Calls of active or inactive are those of the source.

The subject of assay [1] is Human papillomavirus type 1a protein E7 (residues 44-93). Description: small molecules binding HPV E7 44-93 – biochemical, small-molecule microarray, residues 44-93, 635 nm fluorescence, primary screen (AID 1108).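 Further: E7 fragment applied at 1 µg/mL in TBST for 1 h at 4 C; score combines spot fluorescence with its signal to noise ratio.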 Conditions: fluorescence 635 nm, higher = more signal.
Assay [2] in a line: hepatitis C replication reporter changes, two-sided – Huh7 cells, luciferase reporter, HCV replication inhibitor project, primary screen (AID 1109).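 Further: huh7 hepatoma cells harbouring a luciferase neomycin HCV replicon reporter; luciferase luminescence as measure of HCV replicon replication; test concentration not given here.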 Conditions: Huh7 HCV replicon luciferase reporter, 48 h; higher = more signal. (A reporter such as luciferase makes a cellular process visible.)
For assay [3], the target named is Left-right determination factor 2 (Homo sapiens) (UniProt O00292). Kind of assay: small molecules binding LEFTY2 protein – biochemical, small-molecule microarray, 635 nm fluorescence scan, primary screen (AID 1110). Conditions: higher = more signal.
Left-right determination factor 2 (Homo sapiens), sequence (O00292 whole entry, looked up): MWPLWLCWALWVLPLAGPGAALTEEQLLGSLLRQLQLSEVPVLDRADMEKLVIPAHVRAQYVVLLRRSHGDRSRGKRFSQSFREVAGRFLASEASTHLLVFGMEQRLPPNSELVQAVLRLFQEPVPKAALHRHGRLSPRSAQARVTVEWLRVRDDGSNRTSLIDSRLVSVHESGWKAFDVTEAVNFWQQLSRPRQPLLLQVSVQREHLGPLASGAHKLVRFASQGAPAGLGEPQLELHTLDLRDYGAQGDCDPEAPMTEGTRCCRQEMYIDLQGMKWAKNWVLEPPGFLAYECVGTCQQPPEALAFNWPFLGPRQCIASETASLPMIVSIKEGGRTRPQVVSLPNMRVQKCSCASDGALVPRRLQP
In assay [4] the target is Calmodulin-1 (Homo sapiens) (UniProt P0DP23). Kind of assay: small molecules binding calmodulin-1 with EGTA – biochemical, small-molecule microarray, Cy5-labelled CALM1, profiling panel (AID 1111).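 Further: labelled calmodulin applied in Tris saline Tween buffer holding calcium plus EGTA and DTT.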 The conditions noted are these: Cy5-CALM1 binding fluorescence, higher = more signal.
Assay [5] has the same target. Description: small molecules binding Ca-loaded calmodulin-1 – biochemical, small-molecule microarray, Cy5-labelled CALM1, plus calcium, artefact control for SMM control-protein annotation, profiling panel (AID 1112).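 Further: score merges spot fluorescence with signal to noise from triplicate slides.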 Conditions: Cy5-CALM1 binding fluorescence, higher = more signal.
Assay [6] is described as follows: probe aWnt5a binding to arrayed compounds – biochemical, biotinylated probe, 635/667 nm fluorescence, primary screen (AID 1113).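 Further: score merges 667 nm fluorescence intensity with signal-to-noise per printed feature.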 Conditions: small-molecule microarray, higher = more signal.
A short description of assay [7]: probe aShh binding to arrayed compounds – biochemical, biotinylated probe, 635/667 nm fluorescence, primary screen (AID 1114).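 Further: probe is biotin-labelled aShh protein from a stem cell growth factor screen; measures binding of labelled protein to compounds printed on the slide; score merges feature fluorescence at 667 nm with signal-to-noise.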 The conditions noted are these: small-molecule microarray, higher = more signal.
The nature of assay [8]: probe aNog binding to arrayed compounds – biochemical, biotinylated probe, 635/667 nm fluorescence, primary screen (AID 1115).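 Further: probe is biotinylated aNog protein used at 0.15 µg/mL for 1 h at 4 C; z-score combines 667 nm fluorescence of each spot with its signal to noise.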 Conditions: small-molecule microarray, higher = more signal.
Assay [9] has as its target Torsin-1A-interacting protein 1 (Homo sapiens) (UniProt Q5JTV8). Kind of assay: compound microarray binding of lysate hLAP1 – cell lysate, small-molecule microarray, COS7 lysate, 635/667 nm fluorescence, primary screen (AID 1116). The conditions noted are these: 635 nm fluorescence, higher = more signal.
Assay [10] has as its target Alpha-bungarotoxin (Bungarus multicinctus) (UniProt P60615). Description: compounds binding labelled alpha-BTX control protein – biochemical, small-molecule microarray, Alexa647 label, 635/667 nm fluorescence, artefact control for SMM control protein annotation, profiling panel (AID 1117). Conditions: alpha-BTX-A647 binding fluorescence, higher = more signal.
In another assay the target is Albumin (Bos taurus) (UniProt P02769). Description: compounds binding labelled BSA control protein – biochemical, small-molecule microarray, Alexa647 label, 635/667 nm fluorescence, artefact control for SMM control protein annotation, profiling panel (AID 1118).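 Further: score merges 667 nm emission intensity and signal-to-noise per printed compound spot.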 Conditions: BSA-A647 binding, fluorescence 635 nm, higher = more signal.
Albumin (Bos taurus), sequence (P02769 whole entry, looked up): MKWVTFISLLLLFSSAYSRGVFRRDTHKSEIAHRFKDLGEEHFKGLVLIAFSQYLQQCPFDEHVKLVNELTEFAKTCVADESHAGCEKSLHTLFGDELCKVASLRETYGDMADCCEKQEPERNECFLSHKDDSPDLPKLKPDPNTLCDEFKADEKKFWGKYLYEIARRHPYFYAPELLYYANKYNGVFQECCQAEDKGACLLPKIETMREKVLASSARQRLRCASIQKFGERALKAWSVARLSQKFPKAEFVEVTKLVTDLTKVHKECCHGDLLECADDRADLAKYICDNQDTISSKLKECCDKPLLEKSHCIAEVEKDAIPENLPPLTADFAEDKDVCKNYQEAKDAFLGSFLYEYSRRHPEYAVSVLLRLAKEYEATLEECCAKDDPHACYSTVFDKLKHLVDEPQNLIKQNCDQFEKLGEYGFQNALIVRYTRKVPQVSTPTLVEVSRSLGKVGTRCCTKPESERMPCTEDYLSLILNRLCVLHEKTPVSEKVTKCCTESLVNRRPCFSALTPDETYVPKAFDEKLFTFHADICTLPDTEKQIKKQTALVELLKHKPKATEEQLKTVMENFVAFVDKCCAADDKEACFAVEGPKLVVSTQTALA
The nature of assay [11]: probe aXIP binding to arrayed compounds – biochemical, NeuroSMM set, 635/667 nm fluorescence, primary screen (AID 1119).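 Further: probe is the protein aXip251-270 applied at 1 µg/mL to compound-printed slides; binding of probe to printed compounds measured as 667 nm fluorescence plus signal to noise.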 Conditions: small-molecule microarray, higher = more signal, called active from +8 up or from −8 down.
The nature of assay [12]: probe aNOTCH3 binding on compound microarray – biochemical, small-molecule microarray, 635/667 nm fluorescence, primary screen (AID 1120).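 Further: probe is a biotin-tagged antibody raised against NOTCH3 rather than NOTCH3 protein; score merges spot fluorescence near 667 nm with spot signal to noise.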 Conditions: higher = more signal.
Assay [13] is described as follows: probe aNOTCH2 binding on compound microarray – biochemical, small-molecule microarray, 635/667 nm fluorescence, primary screen (AID 1121).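 Further: score merges feature fluorescence read at 667 nm with its signal to noise.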 The conditions noted are these: higher = more signal.
The target in assay [14] is Carbonic anhydrase 2 (Homo sapiens) (UniProt P00918). Description: compounds binding carbonic anhydrase 2 – biochemical, small-molecule microarray, Alexa647-labelled CAII, profiling panel (AID 1122). The conditions noted are these: CAII-A647 binding fluorescence, higher = more signal.
Assay [15] in a line: COS7 lysate on small-molecule microarray, probe aHis, 635 nm (AID 1123).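 Further: z-score combines 667nm fluorescence intensity with signal-to-noise per printed compound spot.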 The conditions noted are these: COS7 cell lysate, fluorescence, higher = more signal.
A short description of assay [16]: probe aLAP1 signal on lysate-treated microarray – cell lysate, small-molecule microarray, COS7 lysate, primary screen (AID 1124).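 Further: lysate comes from COS7 cells expressing LAP1 and is applied at 0.3 µg/mL; score merges spot fluorescence near 667 nm with signal-to-noise over triplicate slides.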 The conditions noted are these: probe aLAP1, fluorescence, higher = more signal.
A further assay has as its system Sam68 (KHDRBS1). Kind of assay: compounds binding KHDRBS1 protein – biochemical, small-molecule microarray, 635 nm fluorescence, primary screen (AID 1125).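 Further: score merges 667 nm channel intensity with signal to noise over triplicate slides.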 Conditions: higher = more signal.
The subject of assay [17] is Chordin-like protein 2 (CHRDL2). Kind of assay: compounds binding chordin-like 2 – biochemical, small-molecule microarray, 635 nm fluorescence, primary screen (AID 1126).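 Further: printed compound slides probed with Chrdl2 protein at 4 µg/mL for 1 h at 4 C; score merges 667 nm emission intensity with signal to noise over three replicate slides.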 Conditions: fluorescence 635 nm, higher = more signal.
For assay [18], the target named is Concanavalin-A (Canavalia ensiformis) (UniProt P02866). Description: compounds binding concanavalin A lectin – biochemical, small-molecule microarray, Alexa647 label, 635 nm, artefact control for SMM control protein annotation, primary screen (AID 1127).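 Further: z combines 667 nm emission intensity with signal-to-noise across three replicate slides.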 The conditions noted are these: ConA-A647 binding fluorescence, higher = more signal.
Concanavalin-A (Canavalia ensiformis), sequence (P02866 whole entry, looked up): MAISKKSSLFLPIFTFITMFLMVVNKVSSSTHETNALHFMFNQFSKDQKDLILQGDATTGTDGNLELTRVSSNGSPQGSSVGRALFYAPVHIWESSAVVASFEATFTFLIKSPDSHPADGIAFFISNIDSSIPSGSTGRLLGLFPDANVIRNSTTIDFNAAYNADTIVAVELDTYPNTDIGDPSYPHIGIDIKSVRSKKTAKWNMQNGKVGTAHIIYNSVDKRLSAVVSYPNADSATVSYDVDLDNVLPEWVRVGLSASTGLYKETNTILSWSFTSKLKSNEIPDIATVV

Torsin-1A-interacting protein 1 (Homo sapiens), sequence (Q5JTV8 whole entry, looked up): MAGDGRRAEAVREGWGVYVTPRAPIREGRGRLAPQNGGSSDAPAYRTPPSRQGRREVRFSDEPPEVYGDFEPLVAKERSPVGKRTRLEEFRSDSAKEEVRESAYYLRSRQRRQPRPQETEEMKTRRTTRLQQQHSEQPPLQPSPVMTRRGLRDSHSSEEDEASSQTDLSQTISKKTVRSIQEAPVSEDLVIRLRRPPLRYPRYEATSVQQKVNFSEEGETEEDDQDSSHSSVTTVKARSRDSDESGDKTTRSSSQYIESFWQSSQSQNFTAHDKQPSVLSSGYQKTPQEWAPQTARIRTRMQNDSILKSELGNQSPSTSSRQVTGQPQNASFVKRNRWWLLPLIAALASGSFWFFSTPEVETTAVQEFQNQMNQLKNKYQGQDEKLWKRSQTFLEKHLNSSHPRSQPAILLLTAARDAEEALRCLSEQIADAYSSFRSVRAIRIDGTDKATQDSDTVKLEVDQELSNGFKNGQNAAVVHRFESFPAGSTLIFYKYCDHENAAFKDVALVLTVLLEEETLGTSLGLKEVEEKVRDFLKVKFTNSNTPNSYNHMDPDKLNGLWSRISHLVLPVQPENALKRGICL
Alpha-bungarotoxin (Bungarus multicinctus), sequence (P60615 whole entry, looked up): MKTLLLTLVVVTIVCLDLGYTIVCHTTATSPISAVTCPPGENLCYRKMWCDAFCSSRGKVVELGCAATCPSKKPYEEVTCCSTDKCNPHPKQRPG

As to `COc1ccc(C(O)C2C=CC3C(=O)NC(=O)C3N2Nc2ccccn2)cc1OCc1ccccc1` (stereo not given), the composite z-score in assay [1] is -0.156; in [3] it was -0.0932; in assay [4], 0.916; in assay [5], 0.0805; in [6], -0.15; in [7], -0.0886. Moreover, the composite z-score in assay [8] is 0.185; in assay [9] it was 0.474; in assay [10], 0.251; with Albumin (Bos taurus), 0.68; in [12], 0.089; in assay [13] it was -0.0308. Besides, the composite z-score in assay [14] was 0.855; in assay [15], 1.76; in [16], 0.759; in the assay with Sam68 (KHDRBS1) it was -0.255; in assay [17], 0.0961; in [18], 0.212. In [2], the z-score was -0.129. In assay [11], the composite Z-score is 0.0296 (inactive).
Turning to `[N-]=[N+]=NCc1ccccc1[C@@H]1OC(c2ccc(OCCCO)cc2)=N[C@]1(Cc1ccccc1N=[N+]=[N-])C(=O)NCc1ccccc1`, the composite z-score in assay [1] was 1.33; in assay [3], 0.374; in assay [4], 1.34; in assay [5] it was 0.12; in [6], -0.138; in assay [7], -0.221. Moreover, the composite z-score in [8] was -0.447; in assay [9] it was 1.4; in [10], 0.158; with Albumin (Bos taurus), 0.753; in assay [12], 0.111; in [13] it was 0.0427. Further, the composite z-score was found to be 0.42 in [14]; 1.25 in [15]; 0.272 in assay [16]; 1.26 with Sam68 (KHDRBS1); 0.16 in assay [17]; 0.815 in assay [18]. The z-score in [2] is -1.64. For the same compound, the composite Z-score in assay [11] is -0.0079 (inactive).
On to `CC(C)=CCCC(C)=CC(O)C1C=CC2C(=O)N(c3ccccc3)C(=O)C2N1Nc1ccccc1` (stereo not given), for which the composite z-score in [1] came out at 0.704; in assay [3] it was 0.12; in [4], 2.23; in assay [5] it was 1.18; in assay [6], 0.139; in assay [7] it was 0.393. Besides, the composite z-score stood at 1.88 in assay [8]; 1.03 in [9]; 2.95 in [10]; 0.977 with Albumin (Bos taurus); 0.461 in assay [12]; 0.251 in assay [13]. For the same compound, the composite z-score in assay [14] was 0.646; in assay [15] it was 1.52; in assay [16] it was 0.78; in the assay on Sam68 (KHDRBS1) it was 1.27; in assay [17] it was -0.0528; in assay [18], 1.14. In addition, the z-score in [2] is -0.517. Also, the composite Z-score in assay [11] was -0.0662 (inactive).
On to `C=C(CCCC)C(=O)CC[C@H](OC(=O)c1cccnc1)c1cccc(OCCO)c1`, for which the composite z-score is 0.343 in assay [1]; 0.0112 in assay [3]; -0.538 in [4]; -0.993 in assay [5]; -0.0107 in [6]; -0.0035 in assay [7]. Further, the composite z-score in assay [8] is -0.356; in assay [9], 0.479; in assay [10], -0.0331; with Albumin (Bos taurus) it was -0.39; in assay [12], -0.0242; in assay [13], -0.14. Further, the composite z-score in assay [14] was 0.771; in [15], -0.112; in [16] it was 0.0948; with Sam68 (KHDRBS1), 0.269; in [17], 0.225; in assay [18] it was -0.106. This compound yielded a z-score in [2] of -3.04. Also, the composite Z-score in assay [11] was 0.087 (inactive).
As for `O=C1O[C@@H](c2ccccc2)[C@@H](c2ccccc2)N2[C@@H](c3ccc(OCCO)cc3)[C@]3(C(=O)Nc4ccc(C#CC5=CCCCC5)cc43)[C@@H](C(=O)O)[C@H]12`, the composite z-score was 0.594 in assay [1]; 0.374 in assay [3]; 2.23 in assay [4]; 1.15 in [5]; -0.102 in assay [6]; -0.107 in assay [7]. Besides, the composite z-score in assay [8] was determined as 0.167; in [9] it was 1.57; in assay [10], 2.89; with Albumin (Bos taurus), 0.953; in assay [12], 0.206; in [13], 0.0588. Besides, the composite z-score in [14] is 0.499; in assay [15] it was 0.866; in assay [16] it was 0.711; in the assay with Sam68 (KHDRBS1), 1.3; in [17] it was 0.0501; in [18] it was 1.16. The z-score in assay [2] is -1.63. Further, in assay [11], the composite Z-score was 0.556 (inactive).
